This passage reports Percent Effect results from ChEMBL document CHEMBL3988442, “University of Dundee, Small-Polar-MMV Screening Library” (2021).

Common to all, as to set-up: scale not given: direction of the effect not stated beside the values
In experiment [1] the target is Protein translocase subunit SecA (Escherichia coli (strain K12)) (UniProt P10408). Put plainly: Assay to Identify E. coli SecA ATPase Inhibitors. Type of experiment: functional. As to conditions: 30 µM.
The target in experiment [2] is T1, Ubiquitin-activating enzyme e1, putative (Leishmania donovani (strain BPK282A1)) (UniProt E9BSI1).
T1 sequence (whole entry): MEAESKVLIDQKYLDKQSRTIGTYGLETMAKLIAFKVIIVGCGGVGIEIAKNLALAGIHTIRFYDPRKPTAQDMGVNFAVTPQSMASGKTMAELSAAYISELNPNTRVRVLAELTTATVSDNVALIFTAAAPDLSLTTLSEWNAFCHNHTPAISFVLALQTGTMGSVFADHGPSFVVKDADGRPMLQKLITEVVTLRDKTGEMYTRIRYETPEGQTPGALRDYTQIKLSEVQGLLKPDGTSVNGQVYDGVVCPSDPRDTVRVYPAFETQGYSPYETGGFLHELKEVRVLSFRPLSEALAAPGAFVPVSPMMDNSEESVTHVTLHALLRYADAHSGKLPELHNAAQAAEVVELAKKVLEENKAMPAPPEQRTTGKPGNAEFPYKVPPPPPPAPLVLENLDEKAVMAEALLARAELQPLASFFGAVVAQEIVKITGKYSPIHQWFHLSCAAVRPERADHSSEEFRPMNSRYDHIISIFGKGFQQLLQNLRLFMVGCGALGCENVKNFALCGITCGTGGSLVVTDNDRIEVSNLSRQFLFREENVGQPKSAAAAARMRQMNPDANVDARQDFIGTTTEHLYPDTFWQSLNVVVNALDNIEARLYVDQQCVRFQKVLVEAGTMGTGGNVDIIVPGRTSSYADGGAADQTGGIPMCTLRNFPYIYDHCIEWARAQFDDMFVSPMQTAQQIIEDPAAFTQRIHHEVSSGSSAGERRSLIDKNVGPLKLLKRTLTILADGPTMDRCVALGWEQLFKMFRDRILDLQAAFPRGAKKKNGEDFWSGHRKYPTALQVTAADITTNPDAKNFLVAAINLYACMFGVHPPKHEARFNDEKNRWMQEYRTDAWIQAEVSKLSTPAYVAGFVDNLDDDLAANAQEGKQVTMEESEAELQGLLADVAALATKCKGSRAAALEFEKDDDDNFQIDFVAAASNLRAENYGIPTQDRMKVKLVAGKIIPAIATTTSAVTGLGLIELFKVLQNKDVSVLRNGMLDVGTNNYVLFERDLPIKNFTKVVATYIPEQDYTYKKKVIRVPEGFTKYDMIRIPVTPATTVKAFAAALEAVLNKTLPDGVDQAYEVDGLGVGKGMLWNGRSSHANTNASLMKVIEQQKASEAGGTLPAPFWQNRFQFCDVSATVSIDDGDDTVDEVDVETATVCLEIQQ
Put plainly: Leishmania donovani Ubiquitin Activating Enzyme (LdE1). The note with it: 30 µM. It is filed as functional.

The target of experiment [3] is AMP-activated protein kinase, AMPK (Homo sapiens) (UniProt P54646+O43741+P54619+Q9UGJ0+Q9Y478+Q13131+Q9UGI9). The experiment can be described thus: AMP-dependent Kinase enzyme assay. An in vitro enzyme assay that detects ADP turnover that is directly proportional to AMPK activity. This uses naive AMPK that is activated during the assay with MK-8722. It is filed as functional. The note with it: 30 µM.

The target of experiment [4] is Sialic acid-binding Ig-like lectin 9 (Homo sapiens) (UniProt Q9Y336). The experiment can be described thus: Hs-Siglec9 ALPHAscreen SOP 20170721. As to conditions: 10 µM. (Bead proximity is the source of the signal in Alpha formats.)
Experiment [5] has as its system Trypanosoma cruzi. Put plainly: Trypanosoma cruzi phosphomannomutase and mannose-1-phosphate guanylyltransferase assay. Type of experiment: functional. As to conditions: 10 µM.
In experiment [6] the target is T2, Arginase-2, mitochondrial (Homo sapiens) (UniProt P78540).
T2 sequence (whole entry): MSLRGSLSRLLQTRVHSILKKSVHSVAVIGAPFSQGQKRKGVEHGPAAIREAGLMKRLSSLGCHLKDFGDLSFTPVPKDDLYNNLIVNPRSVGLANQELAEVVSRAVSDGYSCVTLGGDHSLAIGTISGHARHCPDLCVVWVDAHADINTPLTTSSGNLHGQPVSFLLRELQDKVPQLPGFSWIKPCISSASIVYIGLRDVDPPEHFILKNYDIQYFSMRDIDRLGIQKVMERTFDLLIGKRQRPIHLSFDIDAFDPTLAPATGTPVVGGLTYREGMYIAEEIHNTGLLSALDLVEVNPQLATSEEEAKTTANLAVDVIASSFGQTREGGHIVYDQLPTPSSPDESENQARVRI
Put plainly: in vitro enzyme assay to detect the production of urea directly proportional to the activity of Arginase II. Further: in the data most compounds retested in dose-response had high values. It is filed as functional. As to conditions: 33.3 µM.

Experiment [7] concerns the target T3, Proteasome subunit beta (Trypanosoma cruzi) (UniProt O96673).
T3 sequence (whole entry): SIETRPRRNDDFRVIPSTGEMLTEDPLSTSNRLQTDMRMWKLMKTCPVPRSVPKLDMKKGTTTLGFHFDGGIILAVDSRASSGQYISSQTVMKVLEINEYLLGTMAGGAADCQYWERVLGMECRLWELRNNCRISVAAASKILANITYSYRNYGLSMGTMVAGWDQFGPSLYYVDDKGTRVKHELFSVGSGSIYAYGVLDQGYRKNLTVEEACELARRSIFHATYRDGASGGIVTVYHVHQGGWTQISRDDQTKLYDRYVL
The experiment can be described thus: Trypanosoma cruzi proteasome chymotrypsin-like activity (TcProtChymo) assay. Further: in the data most compounds retested in dose-response had high values. Type of experiment: functional. The note with it: 9.37 µM.

Experiment [8] is filed under the species Homo sapiens. The experiment can be described thus: To identify inhibition of the IFN signalling (Jak-Stat) pathway via expression of an eGFP reporter gene under the control of an IFN-stimulated response element (ISRE) containing MxA promoter. It is filed as functional. As to conditions: 30 µM. In general terms: Reporter assays use an easily measured gene product as a stand-in for the process of interest.

Experiment [9] has as its target T4, Tyrosyl-tRNA synthetase, putative (Trypanosoma cruzi (strain CL Brener)) (UniProt Q4DSP6).
T4 sequence (whole entry): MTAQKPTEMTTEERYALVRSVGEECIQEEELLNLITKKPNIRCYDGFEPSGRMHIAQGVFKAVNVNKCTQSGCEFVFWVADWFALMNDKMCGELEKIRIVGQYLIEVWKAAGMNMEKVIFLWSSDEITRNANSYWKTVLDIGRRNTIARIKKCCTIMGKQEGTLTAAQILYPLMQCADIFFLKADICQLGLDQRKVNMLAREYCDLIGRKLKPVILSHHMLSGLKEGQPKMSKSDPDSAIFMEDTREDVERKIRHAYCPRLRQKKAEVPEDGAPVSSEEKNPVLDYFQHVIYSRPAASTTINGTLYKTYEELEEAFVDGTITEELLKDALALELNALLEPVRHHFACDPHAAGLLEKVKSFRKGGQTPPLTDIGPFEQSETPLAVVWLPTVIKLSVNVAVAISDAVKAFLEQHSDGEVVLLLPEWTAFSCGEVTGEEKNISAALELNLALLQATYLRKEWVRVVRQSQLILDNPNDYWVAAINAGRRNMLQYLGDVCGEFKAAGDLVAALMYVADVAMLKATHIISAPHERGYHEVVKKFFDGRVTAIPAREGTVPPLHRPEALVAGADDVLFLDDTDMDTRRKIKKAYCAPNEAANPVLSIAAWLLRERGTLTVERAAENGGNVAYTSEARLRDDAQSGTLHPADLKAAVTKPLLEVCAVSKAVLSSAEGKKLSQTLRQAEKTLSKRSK
The experiment can be described thus: Trypanosoma cruzi tyrosyl tRNA synthetase (TcYRS) _High Tyrosine SOP. Further: in the data most compounds retested in dose-response had high values. Type of experiment: functional. As to conditions: 30 µM.

The target in experiment [10] is T4, Tyrosyl-tRNA synthetase, putative (Trypanosoma cruzi (strain CL Brener)). Put plainly: Trypanosoma cruzi tyrosyl tRNA synthetase (TcYRS) SOP. Type of experiment: functional. As to conditions: 30 µM.
Experiment [11] concerns the target Chromo domain-containing protein 1 (Saccharomyces cerevisiae (strain ATCC 204508 / S288c) (Baker's yeast)) (UniProt P32657). The experiment can be described thus: ScCHD-1 Enzyme Inhibition Assay. Further: in the data most compounds retested in dose-response had high values. Type of experiment: functional. As to conditions: 30 µM.

For some of these results: Potency and affinity values are given separately.

Chain of Protein translocase subunit SecA (Escherichia coli (strain K12)) (P10408 whole entry): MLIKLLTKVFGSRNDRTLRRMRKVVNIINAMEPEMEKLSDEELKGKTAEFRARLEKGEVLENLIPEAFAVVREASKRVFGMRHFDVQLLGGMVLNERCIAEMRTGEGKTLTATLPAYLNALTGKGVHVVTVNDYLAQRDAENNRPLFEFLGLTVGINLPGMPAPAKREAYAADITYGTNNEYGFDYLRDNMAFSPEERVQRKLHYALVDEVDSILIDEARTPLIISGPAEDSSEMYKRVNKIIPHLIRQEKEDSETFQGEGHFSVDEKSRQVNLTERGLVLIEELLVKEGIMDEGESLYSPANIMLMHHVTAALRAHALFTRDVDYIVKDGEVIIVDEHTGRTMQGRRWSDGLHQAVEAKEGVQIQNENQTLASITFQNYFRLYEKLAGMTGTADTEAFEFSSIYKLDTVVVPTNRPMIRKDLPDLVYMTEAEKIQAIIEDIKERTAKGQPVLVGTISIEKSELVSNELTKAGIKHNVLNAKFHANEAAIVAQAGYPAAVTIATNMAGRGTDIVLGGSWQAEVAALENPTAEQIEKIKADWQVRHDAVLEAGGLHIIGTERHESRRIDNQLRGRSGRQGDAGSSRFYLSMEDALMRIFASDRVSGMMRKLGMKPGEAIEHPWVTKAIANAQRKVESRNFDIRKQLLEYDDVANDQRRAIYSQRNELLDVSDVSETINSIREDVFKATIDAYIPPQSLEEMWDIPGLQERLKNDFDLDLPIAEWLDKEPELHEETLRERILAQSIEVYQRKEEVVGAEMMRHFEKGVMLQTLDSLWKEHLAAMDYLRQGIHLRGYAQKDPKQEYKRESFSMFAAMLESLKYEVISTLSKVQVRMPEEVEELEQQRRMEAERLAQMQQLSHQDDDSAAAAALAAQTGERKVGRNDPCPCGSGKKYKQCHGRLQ
Chain of Sialic acid-binding Ig-like lectin 9 (Homo sapiens) (Q9Y336 whole entry): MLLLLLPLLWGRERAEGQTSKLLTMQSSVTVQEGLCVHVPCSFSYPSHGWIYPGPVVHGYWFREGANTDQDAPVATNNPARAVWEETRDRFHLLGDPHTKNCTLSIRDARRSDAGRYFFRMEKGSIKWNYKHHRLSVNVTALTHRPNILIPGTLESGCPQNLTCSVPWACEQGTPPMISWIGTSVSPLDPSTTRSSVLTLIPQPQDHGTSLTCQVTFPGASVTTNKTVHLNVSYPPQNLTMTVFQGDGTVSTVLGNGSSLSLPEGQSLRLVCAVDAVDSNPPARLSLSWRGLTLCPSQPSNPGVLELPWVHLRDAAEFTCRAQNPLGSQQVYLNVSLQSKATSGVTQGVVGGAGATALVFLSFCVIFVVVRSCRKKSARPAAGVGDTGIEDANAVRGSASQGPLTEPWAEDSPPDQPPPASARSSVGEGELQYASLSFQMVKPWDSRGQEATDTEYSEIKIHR
Chain of Chromo domain-containing protein 1 (Saccharomyces cerevisiae (strain ATCC 204508 / S288c) (Baker's yeast)) (P32657 whole entry, the tested form may be a part): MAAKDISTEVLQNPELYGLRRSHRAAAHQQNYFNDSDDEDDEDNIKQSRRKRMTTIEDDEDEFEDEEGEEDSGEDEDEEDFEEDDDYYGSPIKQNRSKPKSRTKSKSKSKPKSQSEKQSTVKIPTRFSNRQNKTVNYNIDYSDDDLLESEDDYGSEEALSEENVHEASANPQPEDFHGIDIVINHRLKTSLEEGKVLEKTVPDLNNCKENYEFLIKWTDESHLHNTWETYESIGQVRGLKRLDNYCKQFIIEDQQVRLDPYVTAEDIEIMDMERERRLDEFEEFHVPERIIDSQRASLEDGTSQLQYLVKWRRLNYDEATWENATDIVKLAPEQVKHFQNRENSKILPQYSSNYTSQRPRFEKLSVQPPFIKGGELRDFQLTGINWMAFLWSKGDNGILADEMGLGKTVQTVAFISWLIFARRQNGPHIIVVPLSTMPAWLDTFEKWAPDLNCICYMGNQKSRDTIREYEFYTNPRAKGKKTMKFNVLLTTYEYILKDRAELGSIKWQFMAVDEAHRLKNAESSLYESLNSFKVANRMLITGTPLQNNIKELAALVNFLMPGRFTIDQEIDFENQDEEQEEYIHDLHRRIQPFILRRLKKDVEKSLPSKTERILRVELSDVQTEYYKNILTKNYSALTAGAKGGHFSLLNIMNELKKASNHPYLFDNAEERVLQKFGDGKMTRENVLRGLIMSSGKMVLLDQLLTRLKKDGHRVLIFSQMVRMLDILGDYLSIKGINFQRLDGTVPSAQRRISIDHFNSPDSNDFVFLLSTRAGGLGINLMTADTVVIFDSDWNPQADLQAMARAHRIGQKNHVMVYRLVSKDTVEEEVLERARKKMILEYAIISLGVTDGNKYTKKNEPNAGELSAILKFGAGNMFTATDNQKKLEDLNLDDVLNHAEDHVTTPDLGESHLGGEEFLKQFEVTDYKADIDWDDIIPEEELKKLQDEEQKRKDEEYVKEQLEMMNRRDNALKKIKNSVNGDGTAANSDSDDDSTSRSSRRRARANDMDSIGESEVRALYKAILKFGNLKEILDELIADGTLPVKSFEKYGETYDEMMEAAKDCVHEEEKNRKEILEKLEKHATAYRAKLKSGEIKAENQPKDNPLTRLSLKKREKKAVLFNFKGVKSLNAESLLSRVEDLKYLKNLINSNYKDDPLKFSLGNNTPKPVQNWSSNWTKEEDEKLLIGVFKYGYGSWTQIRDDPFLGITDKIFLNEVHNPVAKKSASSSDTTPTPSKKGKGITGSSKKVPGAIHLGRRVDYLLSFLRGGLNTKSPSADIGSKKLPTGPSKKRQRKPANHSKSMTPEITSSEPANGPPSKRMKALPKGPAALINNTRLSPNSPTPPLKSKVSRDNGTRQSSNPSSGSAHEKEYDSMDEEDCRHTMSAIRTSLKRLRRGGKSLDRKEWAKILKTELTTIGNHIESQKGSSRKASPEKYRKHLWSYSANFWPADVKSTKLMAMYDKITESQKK

`O=c1n(CCSCc2ccccc2F)nc2ccccn12`: the Percent Effect in [1] was -4.09%; in experiment [2], 7.79%; in experiment [3], 0.704%; in [4], -1.41%; in [5], 7.15%; in experiment [6], 4%. Also, the Percent Effect was 1.7% in experiment [7]; 16.8% in experiment [8]; 0.952% in [9]; 11.8% in experiment [10]; -29.5% in experiment [11].

Consider `C[S+]([O-])CCCNC(=O)c1cc(Br)c2c(c1)OCCO2` (stereo not drawn), for which the Percent Effect is -5.04% in experiment [1]; 10.7% in experiment [2]; -5.08% in [3]; 28.9% in experiment [4]; 5.55% in [5]; 48.4% in experiment [6]. Further, the Percent Effect in experiment [7] is 2.62%; in experiment [8], 8.03%; in experiment [9] it was 2.73%; in experiment [10], 13.6%; in [11], -7.44%.

Turning to `Cc1ccc(NC2CCN(C(=O)c3cccn3C)CC2)nn1`, the Percent Effect in experiment [1] was -10.3%; in experiment [2], 7.79%; in [3], -16.9%; in [4] it was 19.7%; in experiment [5], 11.2%; in [6], 2.85%. For the same compound, the Percent Effect in experiment [7] is 18.4%; in experiment [8], 26.6%; in experiment [9] it was 10.7%; in [10] it was 24.4%; in [11], -12.9%.

With `Cc1noc(C2CCC3(CCN(C(=O)c4c(C)noc4C)CC3)O2)n1` (stereo not drawn), the Percent Effect is -6.54% in experiment [1]; 2.7% in [2]; -4.63% in experiment [3]; 17.5% in experiment [4]; 7.53% in [5]; -6.2% in experiment [6]. Also, the Percent Effect in experiment [7] was 0.0858%; in [8], 5.82%; in experiment [9], -4.3%; in experiment [10], 11.1%; in experiment [11], -1.92%.

On to `O=C1CC(c2cccnc2)c2c(c(C(=O)O)cn2-c2ccccc2)N1` (stereo not drawn), for which the Percent Effect in experiment [1] was -3.57%; in [2], 6.67%; in experiment [3], -32.4%; in experiment [4], -0.792%; in experiment [5], -3.14%; in experiment [6], 6.16%. In addition, the Percent Effect was 14.6% in experiment [7]; 11.4% in [8]; 3.17% in experiment [9]; 10.3% in [10]; -8.81% in experiment [11].

For the compound `O=C1CC(N(C(=O)c2ccc3[nH]c4c(c3c2)CCCC4)C2CC2)C(=O)N1` (stereo not drawn), the Percent Effect in [1] was -1.37%; in experiment [2], 27.9%; in experiment [3], -6.86%; in experiment [4] it was -8.64%; in [5] it was 6.33%; in experiment [6], -3.8%. Further, the Percent Effect in experiment [7] is 19.7%; in experiment [8], -7.55%; in [9], 7.39%; in experiment [10], 24.1%; in experiment [11], -8.05%.

Take `O=c1oc(-c2cccs2)nn1CC(O)c1ccc(F)cc1` (stereo not drawn): the Percent Effect in experiment [1] was -3.82%; in experiment [2], 0%; in experiment [3], -2.3%; in [4], 3.88%; in [5], 3.41%; in experiment [6], -1.04%. Besides, the Percent Effect in experiment [7] is 13.9%; in [8], 18.7%; in [9], 6.01%; in experiment [10], 18.5%; in [11], -5.35%.

On to `CCC(C)CNc1ccc2oc(COC)nc2c1` (stereo not drawn), for which the Percent Effect in experiment [1] was 7.14%; in experiment [2], 32.4%; in [3], -44.5%; in experiment [4] it was 7.84%; in [5], -5.08%; in [6], 6.67%. In addition, the Percent Effect in experiment [7] is 20.9%; in [8], 42.4%; in experiment [9], -6.93%; in [10], -11%; in experiment [11], 4.53%.
